Assay outcomes as filed in PubChem.
CYP2C19 activ: increases human CYP2C19 enzyme activity; P33261; recombinant CYP2C19, luciferin-H EGE luminescence; active compounds read high; 0 = fully inhibited enzyme, 1 = untreated enzyme; activation factor at 5 µM; 96,000 tested, under 10 active; AID 1025;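 active = activation factor of at least 2 at 5 µM in the primary screen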;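 also: 0 = wells with 2.5 mM tranylcypromine and 1 = vehicle-only wells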
sEH inhibitor: blocks human soluble epoxide hydrolase activity; inhibition, % at 2 µM; 91,000 compounds, 0.34% hits; recombinant human sEH enzymatic activity assay; in the data active = inhibition above about 80%
Target sequence (P34913 whole entry, looked up): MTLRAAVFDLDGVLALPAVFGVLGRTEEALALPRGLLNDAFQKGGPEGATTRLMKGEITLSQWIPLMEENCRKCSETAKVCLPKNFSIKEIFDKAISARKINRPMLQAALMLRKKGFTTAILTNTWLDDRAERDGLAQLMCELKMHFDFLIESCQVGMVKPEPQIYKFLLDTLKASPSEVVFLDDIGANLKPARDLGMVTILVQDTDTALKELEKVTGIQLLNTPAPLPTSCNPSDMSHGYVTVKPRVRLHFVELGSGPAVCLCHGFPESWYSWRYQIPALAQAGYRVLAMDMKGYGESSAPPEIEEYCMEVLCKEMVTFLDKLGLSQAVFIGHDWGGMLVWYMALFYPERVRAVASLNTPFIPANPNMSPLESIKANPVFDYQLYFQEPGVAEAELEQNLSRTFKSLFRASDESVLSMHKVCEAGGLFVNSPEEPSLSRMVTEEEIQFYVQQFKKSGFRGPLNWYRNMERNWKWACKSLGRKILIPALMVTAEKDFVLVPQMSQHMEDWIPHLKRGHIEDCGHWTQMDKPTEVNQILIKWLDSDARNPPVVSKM
CYP2C19 inhib: inhibitors of human CYP2C19; P33261; CYP2C19 Supersomes, luciferin-H EGE luminescence, 30 min; inhibition, % at 5 µM; 96,000 compounds, 21% hits;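 active = CYP2C19 inhibition above a set limit at 5 µM in the primary screen, cut at about 50% in these data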;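 also: plate controls were negative control wells for no effect and 2.5 mM tranylcypromine positive control for full effect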
sEH act: activators of human soluble epoxide hydrolase; activation, % at 2 µM; AID 717; 91,000 compounds, 0.04% hits; purified human sEH enzymatic activity, activator screen; P34913; in the data active = activation above about 37%
CYP2C9 activ: CYP2C9 (human) activation; activation factor at 5 µM; 96,000 compounds, 1.4% hits; recombinant CYP2C9, luciferin-H conversion, luminescence; active compounds read high; factor 1 = untreated enzyme, 0 = blocked;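 active = activation factor of 2 or more for CYP2C9 at a 5 µM dose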;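 also: 0 = sulfaphenazole-blocked wells and 1 = vehicle-only wells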
CYP2C9 inhib: blocks human cytochrome P450 2C9. inhibition, % at 5 µM. CYP2C9 Supersomes, luciferin-H conversion, luminescence. P11712. 96,000 compounds, 20% hits;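 active = blocking of liver enzyme CYP2C9 beyond about 50% at 5 µM, limit read from the data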
* = called active by the depositor. An excerpt weighted towards active compounds, which were near 27% of everything screened.

For CCOC(=O)c1c(C)[nH]c(C)c1C(=O)CSc1nnc(-c2cc(OC)c(OC)c(OC)c2)o1 the results were CYP2C19 activ 0.8, sEH inhibitor 8, CYP2C19 inhib 15, sEH act -9, CYP2C9 activ 0.7 and CYP2C9 inhib 26.
O=S(=O)(c1ccc(-c2cn3ccccc3n2)cc1)N1CCOCC1 was read as CYP2C19 activ 0.9, sEH inhibitor -16, CYP2C19 inhib 5, sEH act 18, CYP2C9 activ 0.5 and CYP2C9 inhib 55*.
`c1ccc(CCc2nc(-c3ccccc3)no2)cc1` gave CYP2C19 activ 0.9, sEH inhibitor 9, CYP2C19 inhib 13, sEH act -6, CYP2C9 activ 1 and CYP2C9 inhib 3.
O=Cc1ccc(OCC(=O)NC(=O)NC2CCCCC2)cc1 was read as CYP2C19 activ 0.5, sEH inhibitor 0, CYP2C19 inhib 46, sEH act 1, CYP2C9 activ 0.8 and CYP2C9 inhib 16.
For CCn1c(COc2cccc(OC)c2)nnc1SCC(=O)Nc1cc(OC)ccc1OC the results were CYP2C19 activ 0.5, CYP2C19 inhib 47, CYP2C9 activ 1.1 and CYP2C9 inhib -13.
For CC1C(=NO)C(C)C(c2ccccc2)NC1c1ccccc1 (centres undefined) the results were CYP2C19 activ 0, sEH inhibitor 1, CYP2C19 inhib 98*, sEH act -1, CYP2C9 activ 0.7 and CYP2C9 inhib 30.
Screening O=C1NC(=S)SC1=C1CCCCCC1 returned CYP2C19 activ 0.9, CYP2C19 inhib 13, CYP2C9 activ 0.8 and CYP2C9 inhib 20.
COc1ccc(-c2nnc(SCC(=O)NCc3cccs3)n2C)cc1 was read as sEH inhibitor 3 and sEH act 0.
Screening O=C(N/N=C/c1ccncc1)c1cc([N+](=O)[O-])cc([N+](=O)[O-])c1O returned CYP2C19 activ 0.4, sEH inhibitor 9, CYP2C19 inhib 56*, sEH act -11, CYP2C9 activ 0 and CYP2C9 inhib 100*.
Screening CN1CCN(C(=O)CCCOc2cc(=O)n(C)c3ccccc23)CC1 returned CYP2C19 activ 1, sEH inhibitor -1, CYP2C19 inhib -1, sEH act 3, CYP2C9 activ 0.9 and CYP2C9 inhib 12.
For CC(=O)c1cccc(NC(=O)Nc2ccc3c(c2)N(C)C(=O)CS3)c1 the results were CYP2C19 activ 0.3, sEH inhibitor 31, CYP2C19 inhib 68*, sEH act -30, CYP2C9 activ 0.4 and CYP2C9 inhib 59*.
Screening CCOC(=O)c1c(C)[nH]c(C(=O)Cn2nnc(-c3ccccc3)n2)c1C returned CYP2C19 activ 0.4, CYP2C19 inhib 59*, CYP2C9 activ 0.5 and CYP2C9 inhib 48.
COc1ccc(-c2cc(C(=O)O)[nH]n2)cc1OC was read as CYP2C19 activ 1, sEH inhibitor 2, CYP2C19 inhib -2, sEH act 0, CYP2C9 activ 1 and CYP2C9 inhib 4.
O=C(NCCCCCCNC(=O)C1CCCC1)C1CCCC1 was read as sEH inhibitor 13 and sEH act -11.
`O=C(Cc1ccccc1)N/N=C/c1ccc(OCC(=O)Nc2ccccc2)cc1` gave CYP2C19 activ 1.1, sEH inhibitor 39, CYP2C19 inhib -6, sEH act -38, CYP2C9 activ 0.9 and CYP2C9 inhib 9.
`C/C(CC(=O)Nc1cc(C)ccn1)=N\NC(=O)COc1cccc(C)c1` gave CYP2C19 activ 0.9, sEH inhibitor -9, CYP2C19 inhib 6, sEH act 12, CYP2C9 activ 0.9 and CYP2C9 inhib 14.
`N#CC(Nc1ccccc1)c1ccccc1OCc1ccccc1` (centres undefined) gave CYP2C19 activ 0.1, sEH inhibitor 2, CYP2C19 inhib 86*, sEH act 1, CYP2C9 activ 0.1 and CYP2C9 inhib 89*.
For CCN(CC)C(=O)CSc1nnc(-c2ccccn2)n1-c1ccc(C)c(C)c1 the results were CYP2C19 activ 1.1, sEH inhibitor 2, CYP2C19 inhib -5, sEH act -5, CYP2C9 activ 1 and CYP2C9 inhib -1.
For CC(c1ccccc1)N1CCn2c(nc3cc(NC(=O)c4cccs4)ccc32)C1 (centres undefined) the results were CYP2C19 activ 0.6, sEH inhibitor 10, CYP2C19 inhib 36, sEH act -10, CYP2C9 activ 0.2 and CYP2C9 inhib 84*.
Oc1ccccc1-c1nnc(SCCN2CCOCC2)n1Cc1ccccc1 was read as CYP2C19 activ 1, sEH inhibitor -13, CYP2C19 inhib 5, sEH act 13, CYP2C9 activ 0.9 and CYP2C9 inhib 14.
`Cc1cc2c(cc1C)N(CC(=O)N1CCCC1)C(=O)CC(c1ccccc1)=N2` gave CYP2C19 activ 0.7, sEH inhibitor 4, CYP2C19 inhib 35, sEH act -3, CYP2C9 activ 0.3 and CYP2C9 inhib 68*.
`O=C(Nc1ccc(Cc2ccncc2)cc1)C1CCC(N2C(=O)C3CC=CCC3C2=O)CC1` (centres undefined) gave CYP2C19 activ 0.4, sEH inhibitor -10, CYP2C19 inhib 58*, sEH act 7, CYP2C9 activ 0.3 and CYP2C9 inhib 67*.
CCOC(=O)CSc1nc2c(sc(=S)n2-c2ccccc2OC)c(=O)n1Cc1ccco1 was read as CYP2C19 activ 0.1, sEH inhibitor -14, CYP2C19 inhib 85*, sEH act 18, CYP2C9 activ 0.5 and CYP2C9 inhib 55*.
Screening O=C(c1cccc(COc2cccc3ccccc23)c1)N1CCCC1 returned sEH inhibitor 5 and sEH act -4.
For CCn1c(SCCOc2ccc(OC)cc2)nnc1C(CO)NC(=O)c1ccc(OC)cc1 (centres undefined) the results were CYP2C19 activ 0.4, sEH inhibitor -24, CYP2C19 inhib 64*, sEH act 24, CYP2C9 activ 0.1 and CYP2C9 inhib 88*.
For CCOP(=O)(OCC)C(C#N)=C1SCN(c2ccc(Cl)cc2)CS1 the results were CYP2C19 activ 0.7, sEH inhibitor -1, CYP2C19 inhib 32, sEH act 5, CYP2C9 activ 0.4 and CYP2C9 inhib 61*.
For CN(C)c1cccc(C(=O)Nc2ccc3nc4n(c(=O)c3c2)CCCCC4)c1 the results were CYP2C19 activ 0.2, sEH inhibitor -6, CYP2C19 inhib 76*, sEH act 4, CYP2C9 activ 0.2 and CYP2C9 inhib 76*.
COC(=O)COc1ccc(S(=O)(=O)Nc2ccccc2C(=O)OC)cc1 was read as CYP2C19 activ 0, sEH inhibitor -8, CYP2C19 inhib 96*, sEH act 10, CYP2C9 activ 2* and CYP2C9 inhib -102.
For O=C(COc1ccc(Cl)cc1)N/N=C/CCc1ccccc1 the results were CYP2C19 activ 0.5, sEH inhibitor 5, CYP2C19 inhib 52*, sEH act -2, CYP2C9 activ 1 and CYP2C9 inhib 0.
`O=S(=O)(c1ccc(Cl)cc1)N1CCC(n2cnc3cc(C(F)(F)F)ccc32)CC1` gave sEH inhibitor 5 and sEH act 0.
